# Measured values from PubChem BioAssay (Tox21).
# Results filed as inconclusive are left out. Where a call stands in place of a potency, no number is given. Values without a mark were called inactive. The source made the active and inactive calls. The call rests on the fitted dose curve; in most records, active means well fitted cell-killing curve with a large enough effect in the repeat runs (not every such curve was filed as active); inconclusive means weak or mixed curves, or effect the other way; inactive means no such curve, though single readings can be large or run the other way.
# Test: qHTS assay to identify small molecule antagonists of the estrogen related receptor signaling pathway with the pleiotropic PPARgamma coactivator (PGC) from Tox21 10K library - cell viability counter screen (AID 1224840); further: nearly all actives have a fitted effect of over 40% in size
# Settings: PGC/ERR reporter cells viability, CellTiter-Fluor, 17.5 h; series mostly up to 92.4 µM
# Description: National Center for Advancing Translational Sciences [NCATS]
# NIH Chemical Genomics Center [NCGC]
# U.S. Environmental Protection Agency [EPA]
# National Institutes of Environmental Health Sciences [NIEHS]
# National Toxicology Program [NTP]
# U.S. Food and Drug Administration [FDA]
# Estrogen related receptors (ERRs), the first orphan nuclear receptors discovered, play an important role in the control of cellular energy metabolism. ERRs are required for high-energy production in response to the environmental challenges. The pleiotropic PPARgamma coactivator (PGC) is a major partner of ERR and a key regulator in energy homeostasis. Together they have been implicated in the etiology of metabolic disorders such as Type 2 diabetes and metabolic syndrome. ERR-alpha was also identified as an adverse marker for breast cancer progression; ERR-alpha-positive tumors have a poor prognosis. To screen and to identify environmental compounds that perturb the ERR and PGC/ERR signaling pathways could provide valuable information for potential therapeutic or preventive measures in the treatment of metabolic disease. To differentiate true PGC/ERR antagonists or agonist from cytotoxic substances, the assay is multiplexed with cell viability assay.
# Tox21 Assay Protocol Summary:
# The PGC/ERR cells were dispensed at 2,000 cells/5 ul/well in 1536-well white plates using a Multidrop dispenser. After the assay plates were incubated at a 37 C/5% CO2 incubator for 6 hours, 23 nL of compounds dissolved in DMSO, positive and negative controls or DMSO only was transferred to the assay plate by a pin tool. The plates were incubated at 37 C for 17.5 hours. 1 ul/well of CellTiter-Fluor reagent was added into the assay plates using a Flying Reagent Dispenser. After 30-minute incubation at 37 C/5% CO2, the fluorescence intensity in the plates was measured using a ViewLux plate reader.
SMILES,Potency,"viability change, negative = cytotoxic"
CC(Cl)(Cl)[N+](=O)[O-],inactive,–
CCC1(c2ccccc2)C(=O)NC(=O)NC1=O,inactive,–
O=CNC(N1CCN(C(NC=O)C(Cl)(Cl)Cl)CC1)C(Cl)(Cl)Cl (stereo not given),inactive,–
OCCSCSCCO,inactive,–
Cc1cnc[nH]1,inactive,–
COP(N)(=S)Oc1ccccc1C(=O)OC(C)C (stereo not given),inactive,–
CCCCc1ccc(O)cc1,inactive,–
CCOP(=S)(Oc1cnc(C(C)(C)C)nc1)OC(C)C (stereo not given),inactive,–
CC1=C(C(=O)O)N2C(=O)[C@@H](N)[C@H]2SC1,–,-5.15% [at 19 µM]
O=S(=O)(O)C(F)(F)C(F)(F)C(F)(F)C(F)(F)C(F)(F)C(F)(F)F,inactive,–
C=C(C)CN(CC)c1c([N+](=O)[O-])cc(C(F)(F)F)cc1[N+](=O)[O-],inactive,–
N#CCNCC#N,inactive,–
CCOP(=S)(OCC)Oc1cc(-c2ccccc2)on1,inactive,–
ClC(Cl)Br,inactive,–
O=NN1CCCCC1,inactive,–
CCOC(=O)CP(=O)(OCC)OCC,inactive,–
CN1C[C@@H](NS(=O)(=O)N(C)C)C[C@@H]2c3cccc4c3c(cn4C)C[C@H]21,inactive,–
C=C(C)[C@@H]1CC=C(C=O)CC1,inactive,–
CNC(=O)Oc1ccc(N(C)C)c(C)c1,inactive,–
CCC#N,inactive,–

SMILES,Potency,"viability change, negative = cytotoxic"
COC(C)(C)C,inactive,–
COC(=O)C1=CCCN(C)C1,inactive,–
CCCSC(=O)N(CCC)CCC,inactive,–
CC(C)(C)C(=O)C(Oc1ccc(Cl)cc1)n1cncn1 (stereo not given),inactive,–
COP(=S)(OC)Oc1ccc(S(N)(=O)=O)cc1,inactive,–
CC1CCC(=O)O1 (stereo not given),inactive,–
CCOC(=O)N(C)C(=O)CSP(=S)(OCC)OCC,inactive,–
O=C(NCO)NCO,inactive,–
CCNc1nc(NC(C)C)nc(OC)n1,inactive,–
CC(C)CC(N(C)C)C1(c2ccc(Cl)cc2)CCC1 (stereo not given),inactive,–
C#CCN1C(=O)COc2cc(F)c(N3C(=O)C4=C(CCCC4)C3=O)cc21,inactive,–
OC(c1ccc(F)cc1)(c1cncnc1)c1ccccc1Cl (stereo not given),inactive,–
NC(=S)C(N)=S,inactive,–
COc1cc(OC)nc(Oc2cccc(Oc3nc(OC)cc(OC)n3)c2C(=O)O)n1,inactive,–
Cc1nnc2n1-c1sc(CCC(=O)N3CCOCC3)cc1C(c1ccccc1Cl)=NC2,inactive,–
COC(=O)c1ccccc1S(=O)(=O)NC(=O)Nc1nc(C)cc(C)n1,inactive,–
O=C1CN2CCOC2(c2ccccc2Cl)c2cc(Cl)ccc2N1 (stereo not given),inactive,–
COC(=O)C(c1ccccc1)C1CCCCN1 (stereo not given),inactive,–
CCCSP(=O)(OCC)Oc1ccc(Br)cc1Cl (stereo not given),inactive,–
BrCCCCCCBr,inactive,–
